Experimental data from PubChem BioAssay (NCATS).
Inconclusive results are not listed. A call without a number means that no potency is given here. The source made the active and inactive calls. The call rests on the fitted dose curve; in most records, active means well fitted curve in the direction sought with a large enough effect; inconclusive means small, poorly fitted or top-dose-only effect, or another doubt; inactive means no such curve, though single readings can be large; an effect the other way counts as inactive or inconclusive.

Key:
[1] = molecular target: Aldehyde dehydrogenase, mitochondrial (Homo sapiens) (UniProt P05091); experiment: qHTS for Inhibitors of the Aldehyde Dehydrogenase Family (ALDH2) Primary screen (AID 2061308); further: nearly all actives have a fitted effect of over 55% in size
[2] = molecular target: Retinaldehyde dehydrogenase 3 (Homo sapiens) (UniProt P47895); experiment: qHTS for Inhibitors of the Aldehyde Dehydrogenase Family (ALDH1A3) Primary screen (AID 2061315)

Row | SMILES | Potency [1] | Potency [2]
1 | COc1cccc(CNc2ccc([S+](=O)([O-])Nc3ccccc3)cc2)c1Cl | inactive | inactive
2 | O=C(OCC#CCSc1nnc(-c2cccc3ccccc23)o1)c1cc(F)c(F)c(F)c1 | inactive | inactive
3 | c1nc(N2CCNCC2)c2cc(-c3ccc4c(c3)OCO4)ccc2n1 | inactive | inactive
4 | Clc1ccc(CSc2nc3ncc(Br)cc3[nH]2)cc1Cl | inactive | inactive
5 | Cc1nc(NCc2ccccc2)c2nc(-c3ccccc3)n(CCN3CCCCC3)c2n1 | inactive | inactive
6 | O=[S+]([O-])(Nc1ccccc1)c1ccc(NCc2cccc(C(F)(F)F)c2Cl)cc1 | inactive | inactive
7 | CC(=O)Nc1sc2c(c1-c1ccc3nsnc3c1)CCNC2 | inactive | inactive
8 | C=C1C(=O)OC2C1CCC1(C)C(O)CC=C(C)C21 (stereo not given) | inactive | inactive
9 | Cc1ccccc1C(=O)N1CCc2cc(-c3nc(NC(=O)Cc4ccc5c(c4)OCCO5)sc3C)ccc21 | inactive | inactive
10 | Cc1ccc(-c2cc(C(=O)Nc3ccc(-n4cccn4)cc3)c3ccccc3n2)cc1C | inactive | inactive
11 | c1ccc(-n2cc(-c3nnc4n3CCCCC4)c3ccccc32)cc1 | inactive | inactive
12 | CN(C)CCOC(C)(c1ccccc1)c1ccc(Cl)cc1 (stereo not given) | inactive | inactive
13 | C=C(C(=O)OC[C@H]1O[C@@H](OC(=O)/C=C/c2ccccc2)[C@H](O)[C@@H](O)[C@@H]1O)C(O)CO (stereo not given in full) | inactive | inactive
14 | c1nc(NCc2ccc3c(c2)OCO3)c2cc(-c3ccc4c(c3)OCCO4)ccc2n1 | inactive | inactive
15 | Cc1cc(C)nc(NC(=S)N2CCN(c3ncnc4sccc34)CC2)c1 | inactive | inactive
